Source: PubChem BioAssay AID2517 (National Center for Advancing Translational Sciences (NCATS), 2010)
Where “and” joins values, the source holds several entries; their conditions need not be identical. Equal values may be shown once. About 1,200 (0.34%) of roughly 350,000 compounds were called active. Where a call stands in place of a potency, no number is given. Not shown: some 3% with an inconclusive outcome. The sample holds actives, similar compounds and a random draw of the others, so the mix is not that of the screen. Calls come from the whole dose curve; as a rule, active = well fitted inhibition curve with a large enough effect; inconclusive = small, poorly fitted or top-dose-only effect; inactive = no such curve, though single readings can be large or run the other way. Some compounds were tested as several samples or in several runs, with calls that do not always agree.

These compounds were tested against DNA repair nuclease/redox regulator APEX1 (Homo sapiens) (UniProt P27695) (assay: qHTS Assay for Inhibitors of the Human Apurinic/apyrimidinic Endonuclease 1 (APE1)). Conditions: recombinant APE1, TAMRA/BHQ-2 abasic DNA cleavage fluorescence; activity change, negative = inhibition: at 65.8 µM (top of the series).
In short: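 Kinetic fluorescence read (525 ex/598 em nm, three reads 60 s apart) of AP-site incision; signal = third minus first read. Enzyme 0.75 nM, dual-labelled THF duplex 50 nM, compound preincubation 15 min RT.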
Note: nearly all actives have a fitted effect of over 55% in size.
Potency is the fitted concentration of half-maximal effect.

Chain of DNA repair nuclease/redox regulator APEX1 (Homo sapiens) (P27695 whole entry, looked up): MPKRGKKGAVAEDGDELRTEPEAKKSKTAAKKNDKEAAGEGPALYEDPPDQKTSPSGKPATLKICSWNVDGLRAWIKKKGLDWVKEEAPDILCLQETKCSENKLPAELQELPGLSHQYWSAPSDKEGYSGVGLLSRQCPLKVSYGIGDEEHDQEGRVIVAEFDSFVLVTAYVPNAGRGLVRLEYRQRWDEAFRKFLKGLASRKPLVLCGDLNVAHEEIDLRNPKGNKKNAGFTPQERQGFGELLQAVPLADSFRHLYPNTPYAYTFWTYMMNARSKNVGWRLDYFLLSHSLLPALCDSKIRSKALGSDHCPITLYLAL

SMILES	activity change, negative = inhibition	Potency
CCCn1c(C)nc2c(NCCCCN(CC)CC)nc(C)nc21	–	inactive
O=c1c(-c2ccc(F)cc2)nc2cnc(N3CCNCC3)nc2n1Cc1cccs1	–	inactive
CS(=O)(=O)NC(=O)CCC/C=C\C[C@H]1C(=O)C[C@@H](O)[C@@H]1/C=C/[C@H](O)COc1ccccc1	–	inactive
CCOC(=O)c1ccc[n+](CC(=O)Nc2ccccc2OC(F)F)c1	–	inactive
CCCCC/C=C\C/C=C\CCCCCCCCCC(N)=O	–	inactive
O=C1N[C@H](Cc2c[nH]c3ccccc23)COC(=O)[C@H](Cc2ccc(F)cc2)C/C=C\C[C@H]1CC(=O)N(CCO)Cc1ccccc1	–	21.2 µM (active)
C=C[C@](C)(O)CCC1C(=C)CCC2[C@@](C)(CO)CCC[C@@]12C (stereo not given in full)	–	inactive
O=C(CN1C(=O)c2cccc3cccc(c23)C1=O)N1CCCCC1	–	inactive
NC(=O)CCN1CCN(S(=O)(=O)/C=C/c2ccccc2)CC1	–	inactive
COc1ccccc1N1CCN(CC(=O)NC(=O)NCc2ccco2)CC1	–	inactive
CC(C)C[C@@H](CC(=O)N[C@@H](CCC(=O)O)CC(=O)O)NC(=O)[C@@H]1CCCC[C@H]1NC(=O)C[C@@H](NC(=O)C[C@H](Cc1c[nH]c2ccccc12)NC(=O)[C@@H]1CCCC[C@H]1N)C(C)C	–	inactive
COC(=O)c1ccc(C(NC(=O)OCc2ccccc2)/C(C)=C/[C@@H](C)C(=O)NCc2cc(C)on2)cc1 (stereo not given in full)	–	inactive
COc1ccc2c3c1OC1CC(O)C=C[C@@]31CCN(C)C2 (stereo not given in full)	–	inactive
COc1ccc(CC(N)C(=O)NC2C(O)[C@H](n3cnc4c(N(C)C)ncnc43)O[C@@H]2CO)cc1 (stereo not given in full)	–	inactive
C[N+](C)(CCCCCC[N+](C)(C)CCCN1C(=O)c2cccc3cccc(c23)C1=O)CCCN1C(=O)c2cccc3cccc(c23)C1=O	–	10 µM (active) and 4.74 µM (active)
O=c1c(-c2cc(F)cc(F)c2)nc2cnc(Oc3ccccc3)nc2n1C[C@H]1CCCO1	–	inactive
Cc1ccc(-c2nn(-c3ccccc3)cc2/C=C2\SC(=S)N(CCCCCC(=O)O)C2=O)o1	–	inactive
O=C(Nc1ccccc1)/C(=C\c1ccco1)NC(=O)c1ccco1	–	inactive
CCOC(=O)c1sc2nc(CSCC(=O)OCc3ccc(C(=O)OC)o3)[nH]c(=O)c2c1C	–	inactive
COC(=O)C(C(=O)OC)[C@@H](NC=O)c1ccccc1	–	inactive
C[C@@H]1O[C@@H](O[C@@H]2[C@@H](O)[C@H](OCCc3ccc(O)c(O)c3)O[C@H](CO[C@@H]3O[C@H](CO)[C@@H](O)[C@H](O)[C@H]3O)[C@H]2OC(=O)/C=C/c2ccc(O)c(O)c2)[C@H](O)[C@H](O)[C@H]1O	–	inactive
O=C(Cc1c(O)c2ccccc2[nH]c1=O)NCc1ccccc1	–	inactive
CC(Oc1ccccc1)C(=O)N[C@@H]1C(=O)N2[C@@H]1SC(C)(C)[C@@H]2C(=O)O (stereo not given in full)	–	inactive
O=C(CSc1nc2ccccc2c(=O)[nH]1)Nc1nc(-c2ccc(Br)cc2)cs1	–	inactive
COCCNC(=O)c1snc2ccc(Cl)cc12	–	inactive

SMILES	activity change, negative = inhibition	Potency
CCC[C@@H]1C[C@@]1(CCC)C(NC(=O)c1ccc(-c2ccccc2)cc1)c1cccc(Cl)c1 (stereo not given in full)	–	inactive
COc1ccc(C(=O)N2CCC3(CC2)CCN(c2ccccn2)CC3)cc1	–	inactive
COc1c(O)cc2oc(-c3ccc(O)c(O)c3)cc(=O)c2c1O	–	7.08 µM (active)
CCOC(=O)C1=NO[C@@]2(C=C(Br)C(=O)[C@H]3O[C@H]32)C1	–	7.94 µM (active)
O=C(CCc1n[nH]c(=O)[nH]c1=O)N/N=C/c1ccc(Br)o1	–	inactive
O=C1c2cccc3cccc(c23)C(=O)N1CCCCCc1n[nH]c(=S)o1	–	inactive
Cc1nn(CC(=O)Nc2ccc3c(c2)OCO3)c(C)c1[N+](=O)[O-]	–	inactive
Oc1cc(O)c2c(c1)OC(c1ccc(O)c(O)c1)C(O)C2 (stereo not given)	–	inactive and 3.16 µM (active)
Cc1cc2nc3c(=O)[nH]c(=O)nc-3n(C[C@H](O)[C@H](O)[C@H](O)CO)c2cc1C	–	inactive
O=C(CSc1nnc(-c2cccc([S+](=O)([O-])N3CCCC3)c2)n1-c1ccccc1)Nc1cccc(C(F)(F)F)c1	–	inactive
C=C(C(C)=O)C(O)c1ccc([N+](=O)[O-])cc1 (stereo not given)	–	inactive
O=C(Cl)c1ccc([N+](=O)[O-])cc1	–	inactive
COc1ccc(/C=C/NC(=O)c2ccc(OC)cc2)cc1	3.93% [at 12.4 µM] (inactive)	–
O=C(O)c1ccc(/C=C2/SC(=S)N(c3cccc(C(F)(F)F)c3)C2=O)cc1	–	inactive
Cc1cc(C)cc(OCC(=O)NC(C)c2ccccc2)c1 (stereo not given)	-52.8% (active)	–
S=C(NCCCc1cnc[nH]1)NCCCN(Cc1ccc(Cl)c(Cl)c1)c1ccc(Br)cn1	–	inactive
CCCCc1nn(-c2ccccc2C(F)(F)F)c(=O)n1Cc1ccc(-c2ccccc2S(=O)(=O)NC(=O)c2sccc2C)cc1	–	inactive
Nc1nc2c(nc(Cl)n2C2OC(CO)C(O)C2O)c(=O)[nH]1 (stereo not given)	–	inactive
CCCCS(=O)(=O)N1C2=NC(C(=O)OC)=C(C(=O)OC)[C@@H]3N(Cc4ccccc4)c4ccccc4[C@]23C[C@H]1C(=O)OC	-4.13% [at 12.4 µM] (inactive)	–
Cc1cccc(-c2cc(=O)c3cc(C)ccc3o2)c1	–	inactive
Cc1ccccc1OCCC(=O)OCC(=O)NC(C)c1ccccc1 (stereo not given)	–	inactive
c1ccc(CSc2nnc(-c3ccco3)c(-c3ccco3)n2)cc1	–	10 µM (active)
Cc1sc2nc(CSCC(=O)NC3CCCCC3)[nH]c(=O)c2c1C	–	inactive
C=Cc1ccc(C(=O)N2CCCC(CCC(=O)N3CCN(c4ccccn4)CC3)C2)cc1 (stereo not given)	–	0.67 µM (active)
N#Cc1c(-c2cccs2)nc(SCC(=O)c2ccc(Br)cc2)[nH]c1=O	–	39.8 µM (active)
